Each structure is given as a SMILES string. Whole data set: some 110,000 compounds, median “z-score” near -0.1, cut for the highest 2% near 2. Only a selection was taken, and the highest values are over-represented in it overall. Calls of active or inactive are those of the source.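 The calls were made as follows: active = z-score in the third read window above 3 or below -3; inactive = the rest.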

Chain of Metabotropic glutamate receptor 8 (Rattus norvegicus) (P70579 whole entry, looked up): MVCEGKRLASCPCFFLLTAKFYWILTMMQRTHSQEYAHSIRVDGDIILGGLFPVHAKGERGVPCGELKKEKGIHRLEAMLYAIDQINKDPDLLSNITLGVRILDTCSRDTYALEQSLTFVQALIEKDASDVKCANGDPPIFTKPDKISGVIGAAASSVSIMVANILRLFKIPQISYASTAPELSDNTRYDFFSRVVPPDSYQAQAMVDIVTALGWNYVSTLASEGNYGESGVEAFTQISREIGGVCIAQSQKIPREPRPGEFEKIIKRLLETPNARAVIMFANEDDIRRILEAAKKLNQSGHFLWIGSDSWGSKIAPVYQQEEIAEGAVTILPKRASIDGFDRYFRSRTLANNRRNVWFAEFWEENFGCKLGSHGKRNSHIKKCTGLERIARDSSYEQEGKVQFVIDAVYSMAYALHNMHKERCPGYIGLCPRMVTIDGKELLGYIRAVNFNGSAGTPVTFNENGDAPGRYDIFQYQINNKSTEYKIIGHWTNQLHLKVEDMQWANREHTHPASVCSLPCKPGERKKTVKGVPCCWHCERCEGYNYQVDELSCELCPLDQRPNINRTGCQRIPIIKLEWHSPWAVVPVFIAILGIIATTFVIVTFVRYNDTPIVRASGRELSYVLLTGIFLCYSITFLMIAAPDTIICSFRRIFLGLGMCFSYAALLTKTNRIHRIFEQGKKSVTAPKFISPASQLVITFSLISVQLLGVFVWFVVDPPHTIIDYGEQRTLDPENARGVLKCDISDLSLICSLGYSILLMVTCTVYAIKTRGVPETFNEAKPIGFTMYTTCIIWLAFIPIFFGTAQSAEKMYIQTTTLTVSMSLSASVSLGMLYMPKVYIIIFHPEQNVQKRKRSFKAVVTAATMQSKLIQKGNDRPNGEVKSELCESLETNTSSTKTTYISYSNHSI

The test addresses Metabotropic glutamate receptor 8 (Rattus norvegicus) (UniProt P70579). The test is described as follows: rat mGluR8 modulators via GIRK flux, primary screen, cell-based, thallium flux, HTS (AID 488969). The following applies: HEK293 rat mGluR8, GIRK (G protein-gated inwardly rectifying potassium channel) thallium flux, FluoZin2; at 10 µM; stronger effect = higher value; submaximal glutamate (EC20) added with thallium.
`CN(C)c1ccc(C2N(c3ccc(Cl)cc3)C(=O)C3CCCN32)cc1` (stereo unspecified) showed a z-score of -0.129.
For `O=C(CSc1ccc(-c2ccccc2)nn1)c1ccccc1` the value was 0.0905; for `CCCCNC(=O)c1ccccc1C(=O)NCCCC`, 0.0704; for `CCn1nnnc1SCC(=O)N(C1CCCCC1)C1CCCCC1`, -0.262.
For `CC(=O)Nc1ccc(C(=O)OC2CCCCC2=O)cc1` (stereo unspecified) the value was 0.0145; for `COc1ccc(/C=C/C(=O)NCc2c(C)nn(C)c2C)cc1COc1ccc(Br)cc1`, -0.131.
As for `O=C(N/N=C\c1cn[nH]c1-c1ccccc1)c1cccnc1`, the figure is 0.0508; as for `O=[N+]([O-])c1ccc(OCCN2CCCCCC2)cc1`, 0.121.
As for `Cc1cccc(NC(=O)CN(c2ccc(C(C)C)cc2)S(=O)(=O)c2c(C)nn(C)c2C)n1`, the z-score came to 2.21.
For `CCCCc1ccc(NC(=S)Nc2cccnc2)cc1` the value was 2.66; for `COC(=O)Cc1ccc(NC(=O)c2cccs2)cc1`, 0.153.
Turning to `O=C(c1ccco1)N1CCN(S(=O)(=O)c2ccc(Cl)s2)CC1`, the z-score was -0.0642.
As for `CN(CC(=O)Nc1ccccc1Br)Cc1nc2ccccc2c(=O)[nH]1`, the figure is 0.733; as for `Cc1cccc(-c2nc(=S)c3c(n2Cc2ccco2)CCCC3)c1`, 0.581.
As for `Cc1cc(C)nc(Sc2ncnc3sc4c(c23)CCC4)n1`, the figure is 5.12 (active).
As for `COc1cc(Cn2ccnc2)c(OC)cc1Cn1ccnc1`, the figure is -0.198; as for `Cc1ccc(NC(=S)N/N=C/c2ccc(OCCC(C)C)cc2)c(C)c1`, 0.599.
In turn, `Cc1ccc(S(=O)(=O)N(C)CCCC(=O)Nc2cccc3ccccc23)cc1` had a z-score of -0.456.
For `CN1CCN(S(=O)(=O)c2cccc(S(=O)(=O)c3ccc(Cl)cc3)c2)CC1` the value was 0.2; for `C=CCSc1nnc(Cc2cc(=O)[nH]c(=O)[nH]2)n1-c1cc(C)ccc1C`, -0.111; for `O=C(c1ccccc1NS(=O)(=O)c1cccs1)N1CCCC1`, 0.676.
As for `CCOC(=O)C1CCCN(C(=O)Cn2sc3nc(C)cc(C)c3c2=O)C1` (stereo unspecified), the figure is 2.2.
Consider `CS(=O)(=O)N1CCN(c2ccccc2NC(=O)c2cccc3ccccc23)CC1`, for which the z-score amounted to -0.227.
For `O=C(O)c1cccc(-n2cnnn2)c1` the value was -0.667; for `O=C(Cc1ccccc1)N/N=C/c1cc(Br)c(Br)o1`, -0.248.
For `CCOC(=O)c1nnn(-c2nonc2N)c1COc1cc(C)c(Cl)c(C)c1`, the z-score was -0.174.
The compound `COC(=O)CSC1=C(C#N)C(=O)NC(c2ccccc2)S1` (stereo unspecified) yielded a z-score of -0.603.
Consider `COc1ccc2nc(N=Nc3ccc(O)c4ccccc34)sc2c1`, for which the z-score is 5.85 (active).
As for `CN=c1scc(-c2cccs2)n1/N=C/c1ccc(O)c(O)c1O`, the figure is 3.01 (active).
For `CS(=O)(=O)c1ccc2nc(NC(=O)C3COc4ccccc4O3)sc2c1` (stereo unspecified) the value was 0.303.
For `CCC(CC)NC(=O)/C=C/c1ccccc1Cl` the value was -0.178; for `COc1cc2c(C(=O)N3CCN(C)CC3)c(C)n(-c3ccccc3)c2cc1Br`, -0.333.
`COc1ccc(CCNC(=O)C2CCCN(Cc3nc(-c4cccc(Cl)c4)oc3C)C2)cc1OC` (stereo unspecified) returned a z-score of 1.07.
`O=C(C[n+]1ccc2ccccc2c1)Nc1cc(C(F)(F)F)ccc1Cl`: the z-score turned out to be -0.746.
For `CCC(CC)c1nnc(NC(=O)c2cc(-c3ccccc3)nc3ccccc23)s1` the value was -0.847; for `CCOC(=O)c1nn(-c2ccc(C)c(C)c2)c(=O)c2c(N)scc12`, -0.137; for `Cc1cc(NC(=O)COC(=O)c2cccc(OCc3ccccc3)c2)no1`, 0.388.
As for `COc1cc(C)nc(N(Cc2ccccc2)S(=O)(=O)c2ccccc2)n1`, the figure is 2.43; as for `COC(=O)C(NNc1ccccc1)(NC(=O)c1cccc(F)c1)C(F)(F)F` (stereo unspecified), -0.19; as for `Cc1cc(C(=O)COc2ncnc3sccc23)c(C)n1C1CC1`, -0.349.
As for `Cc1cc(C)c2nc(NC(=O)C3CCCO3)sc2c1` (stereo unspecified), the figure is 0.217.
Regarding `O=C(N/N=C/c1ccco1)c1ccncc1`, the z-score stood at 0.0764.
Compound `COc1ccc(-n2c(=S)[nH]c3sc4c(c3c2=O)CCc2ccccc2-4)cc1` displayed a z-score of 0.114.
For `CC12CCC(C(=O)N3CCCc4ccccc43)(OC1=O)C2(C)C` (stereo unspecified) the value was -0.143.
As for `CCOC(=O)C1=C(NC(=S)NC(=O)c2ccccc2)c2ccccc2CC1(C)C`, the figure is 5.58 (active); as for `Cc1ccc(-c2noc(CCC(=O)NC3CCN(Cc4ccccc4)CC3)n2)cc1`, 2.02.
`CSC1=N/C(=C\c2ccc(C)cc2)C(=O)S1` displayed a z-score of -0.344.
As for `CN(C)CCCNc1oc(-c2ccc(Cl)cc2)nc1C#N`, the figure is 1.35.
For `CN(C)c1nc(Oc2ccc(N)cc2)nc(N(C)C)n1` the value was 0.322; for `Cc1cc(C)cc(NC(=O)Cn2cc3c(n2)CCCCC3)c1`, 5.95 (active); for `FC(F)Oc1ccc(NC(=S)NCc2ccccc2)cc1Cl`, 0.178.
For `CCOc1ccc(NC(=O)CCC(=O)N/N=C/c2ccc([N+](=O)[O-])s2)cc1` the value was 2.1; for `O=C(c1ccc(Br)o1)N1CCN(Cc2ccc3c(c2)OCO3)CC1`, -1.48.
Turning to `COC(=O)C1=C(C)NC(C)=C(C(=O)OC)C1c1ccc(OC(=O)c2ccco2)cc1`, the z-score turned out to be -0.519.
For `CCCNCC1C(Oc2ccc(Cl)cc2)C(=O)N1c1ccccc1C` (stereo unspecified) the value was 1.55; for `COc1ccc(C(=O)c2cn[nH]c2-c2cc(Cl)ccc2O)cc1`, -0.207; for `Cc1ccc(NC(=O)CSc2nnc(CCNC(=O)OC(C)(C)C)o2)c(C)c1`, 2.11.
For `Cc1cccc2sc(NC(=O)C3CCN(S(=O)(=O)c4cc([N+](=O)[O-])ccc4Cl)CC3)nc12` the value was 0.0365; for `O=C(NC(=S)Nc1ccc(S(=O)(=O)N2CCCCCC2)cc1)c1cccs1`, -0.208; for `O=C(NC1CC1)c1ccc2c3c(cccc13)CC2`, -0.311.
As for `CC1CCCN(C(=O)CCCn2c(=S)[nH]c3ccccc3c2=O)C1` (stereo unspecified), the figure is 4.5 (active); as for `CCc1nnc(N/N=C/c2ccc(N3CCC(C)CC3)c([N+](=O)[O-])c2)n1N`, -0.0832; as for `COc1ccc(CNC(=O)CSCc2cnn(-c3ccccc3)c2-n2cccc2)cc1`, 0.0302.
Take `Cc1occc1C(=O)OCC(=O)Nc1ccc(F)cc1`: the z-score is 0.794.
For `CC(C)(C)c1ccc(C(=O)NC(=S)NCC2CCCO2)cc1` (stereo unspecified) the value was 1.62; for `CCOc1ccc(N=Cc2c(C)[nH]n(-c3nc4ccccc4[nH]3)c2=O)cc1`, 0.0911.
`CCOC(=O)N1CCC(N2C(=O)c3cc(C(=O)NC4CCCCC4)ccc3C2O)CC1` (stereo unspecified) gave a z-score of -0.198.
For `Cc1ccccc1-n1c(-c2csc3ccccc23)n[nH]c1=S` the value was 0.627; for `CCC(=O)NC(=S)Nc1cccc(NC(=O)c2ccc(Cl)cc2Cl)c1`, 0.179; for `Cc1ccc2c(c1)c1c(n2CC(O)CNC(C)(C)C)CCCC1` (stereo unspecified), 2.4.
As for `CC1CCc2c(sc(NC(=O)COC(=O)c3ccccc3NCc3ccco3)c2C#N)C1` (stereo unspecified), the figure is -0.152; as for `CCOc1ccc(-c2nc(-c3cccnc3)no2)cc1OCC`, 0.841.
For `CCOc1cccc(CNCCO)c1OCc1ccc(Cl)cc1Cl` the value was 0.93; for `C=CCNC(=S)NNC(=O)c1ccccc1`, -0.00102; for `Fc1ccccc1/C=N/NC(=S)Nc1ccc(Cl)cc1Cl`, 3.47 (active).
`Cc1ccccc1C(=O)Nc1ccc2nc3n(c(=O)c2c1)CCC3`: the z-score is 3.87 (active).
As for `O=C(/C(=C/c1ccc(Cl)cc1)c1nc2ccccc2[nH]1)c1ccccc1`, the figure is -0.287; as for `Cc1ccc2c(c1)CCCN2C(=O)c1ccncc1`, 0.255.
`O=c1c2c(-c3cccs3)csc2ncn1-c1ccccc1` gave a z-score of -0.0624.
As for `COc1cccc(NC(=O)COC(=O)c2c3c(nc4ccccc24)CCC(C)C3)c1` (stereo unspecified), the figure is -0.604.
As for `Cc1cc(C)nc(SCc2nnc(SCC(=O)Nc3nccs3)n2C)n1`, the z-score is 0.465.
For `Cc1ccc(S(=O)(=O)NC2(C(F)(F)F)C(=O)Nc3c2c(=O)n(C)c(=O)n3C)cc1` (stereo unspecified) the value was -0.423.
As for `S=C(NCc1ccco1)Nc1cc(Cl)c(Cl)cc1Cl`, the figure is 0.256.
For `O=CN1CC(=O)N(c2ccccc2)c2c([nH]c3ccccc23)C1` the value was 0.383; for `CCOC(=O)c1cnc2c(C)c(Cl)ccc2c1Nc1ccc(S(=O)(=O)Nc2ncccn2)cc1`, 9.28 (active); for `Cc1cc(C)cc(NS(=O)(=O)c2ccc3[nH]c(=O)[nH]c3c2)c1`, 0.711.
Regarding `CCC(C)NC(=O)C1CCN(c2nc(OC)nc(OC)n2)CC1` (stereo unspecified), the z-score was 0.12.
As for `O=C(O)CCN1C(=O)/C(=C/c2ccc(-c3nc4ccccc4s3)o2)SC1=S`, the figure is 1.83; as for `COc1ccc(C(=O)NNC(=S)NC(=O)c2ccco2)cc1`, 2.99.
Consider `Cc1cc(C)c2nc(NC(=O)c3cccc(S(=O)(=O)N4CCc5ccccc54)c3)sc2c1`, for which the z-score is -0.315.
As for `COC(=O)[C@H](CC(C)C)NC(=O)Nc1ccc2c(c1)OCCO2`, the figure is 3.6 (active); as for `CCOC(=O)N1CCC(NC(=O)c2ccc(CS(=O)(=O)c3ccc(OC)cc3)o2)CC1`, -0.141.
As for `Cc1nn(C)cc1CNC(=O)Nc1ccc(Br)cc1Cl`, the figure is -0.126; as for `Cc1cccc2cc(/C=N/NC(=O)c3ccccc3O)c(Cl)nc12`, 0.0387; as for `Cc1nc(N2CCOCC2)c(C#N)c2c1COC(C)(C)C2`, -0.387.
For `CC1=NN(C(N)=S)C(=O)C1N=Nc1ccccc1C` (stereo unspecified) the value was 2.97.
For `CCCS(=O)(=O)NCc1cn2c(C)csc2n1`, the z-score is 2.02.
For `c1ccc(-c2ccc(-c3cnc4n3CCCCC4)cc2)cc1`, the z-score is 0.704.
As for `COc1cccc(C2CC(c3ccc(F)cc3)Nc3nc(N)nn32)c1` (stereo unspecified), the figure is 0.0383.
For the compound `O=C(CSc1ncnc2sc3c(c12)CCCCC3)NCc1ccco1`, the z-score is 1.08.
The compound `CCCCOc1ccc(-c2cc(C(=O)NNC(=S)NCC)c3ccccc3n2)cc1` came in with a z-score of -0.155.
As for `CSc1ccccc1NC(=O)c1ccoc1C`, the figure is -0.082.
As for `COc1ccc(/C=N\NC(=S)SCN2C(=O)C3CCC(C)(C2=O)C3(C)C)cc1` (stereo unspecified), the figure is 9.12 (active); as for `Cc1ccc(C2NC(c3ccc(C)cc3)C(C)C(=NO)C2C)cc1` (stereo unspecified), -0.376; as for `CCN(CC)CCn1cnc2c([nH]c3cccc(OC)c32)c1=O`, -0.0646.
For `CCOc1ccc(C2=C(C=Nc3c(C)n(C)n(-c4ccccc4)c3=O)C(c3ccc(F)cc3)c3ccccc3O2)cc1` (stereo unspecified) the value was 1.53; for `CC1CC(Nc2cccc(O)c2)=CC(=O)O1` (stereo unspecified), -0.0768; for `O=C1C2C(c3ccccc3)C=CC(c3ccccc3)C2C(=O)N1c1ccncc1` (stereo unspecified), -0.325.
In the case of `COc1ccc(OC(C)C(=O)N2CCC(C)CC2)cc1` (stereo unspecified), the z-score is 0.926.
For `CCCCNC(=S)Nc1cccc2cnccc12` the value was -0.208; for `COc1ccc(-c2noc(CCC(=O)NCC3CCN(Cc4cccc(C)c4)CC3)n2)cc1`, 0.183.

For the origin of these results see PubChem BioAssay AID488969 (Vanderbilt High Throughput Screening Facility, 2010).
